Experimental data: PubChem BioAssay AID2845 (The Scripps Research Institute Molecular Screening Center, 2010)
The whole screen tested about 2,300 compounds, of which about 2,000 (87%) were called active. The set was probably picked from earlier hits. Only a sample is shown. Values without a mark were called inactive. Cut-off read from the data, not from the text of the source: active = activation above about 49%; inactive = the rest.

target: Aryl hydrocarbon receptor (Homo sapiens) (UniProt P35869); assay: activators of human aryl hydrocarbon receptor reporter – cell-based, luminescence, luciferase reporter, confirmation (AID 2845); details: human cells, AHR-responsive luciferase reporter, at 9 µM, hits give high values;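 note: HepG2 hepatoma cells carrying a DRE-driven firefly luciferase reporter; 0% = vehicle wells and 100% = reference agonist wells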
Sequence (P35869 whole entry, looked up): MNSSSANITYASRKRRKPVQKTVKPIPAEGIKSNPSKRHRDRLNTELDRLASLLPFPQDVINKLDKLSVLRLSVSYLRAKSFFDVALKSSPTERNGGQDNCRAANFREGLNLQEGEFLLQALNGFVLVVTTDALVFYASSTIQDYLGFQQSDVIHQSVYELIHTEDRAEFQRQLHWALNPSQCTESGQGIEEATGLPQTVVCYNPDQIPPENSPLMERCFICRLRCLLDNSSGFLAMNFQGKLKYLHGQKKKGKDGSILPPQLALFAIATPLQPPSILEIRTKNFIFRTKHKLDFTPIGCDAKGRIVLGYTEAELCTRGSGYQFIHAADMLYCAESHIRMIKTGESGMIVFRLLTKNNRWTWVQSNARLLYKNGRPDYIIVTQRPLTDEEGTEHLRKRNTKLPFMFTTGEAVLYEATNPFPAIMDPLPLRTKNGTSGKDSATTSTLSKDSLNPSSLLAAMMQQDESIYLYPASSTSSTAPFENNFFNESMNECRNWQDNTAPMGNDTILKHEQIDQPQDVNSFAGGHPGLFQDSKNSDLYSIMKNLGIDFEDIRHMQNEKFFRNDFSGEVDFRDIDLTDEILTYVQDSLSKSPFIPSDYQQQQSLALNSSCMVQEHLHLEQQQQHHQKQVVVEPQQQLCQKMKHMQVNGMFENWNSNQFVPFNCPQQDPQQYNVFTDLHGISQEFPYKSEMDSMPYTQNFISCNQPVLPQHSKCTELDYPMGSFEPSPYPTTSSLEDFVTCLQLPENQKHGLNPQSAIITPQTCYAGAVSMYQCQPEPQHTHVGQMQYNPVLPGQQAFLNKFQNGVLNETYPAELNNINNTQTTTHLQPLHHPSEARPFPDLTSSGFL

SMILES	activation
C=CCOc1c(Br)cc(/C=N\n2nnnc2N)cc1OC	77.9% (active)
Brc1ccc(C2=CC(c3ccco3)n3ncnc3N2)cc1 (stereo not given)	90.4% (active)
COc1ccccc1N1CCN(C(=O)c2cc3c(-c4ccc(Cl)cc4)nn(C)c3s2)CC1	102% (active)
Cc1nn2c3cc(N4CCOCC4)ccc3nc2c2ccccc12	85% (active)
Cc1nn(Cc2ccc(Cl)cc2)c(Cl)c1/C=N/NC(=O)c1cccnc1	74.2% (active)
CCCCC(=O)Nc1ccc(C(=O)Nc2cc(C(F)(F)F)ccc2Cl)cc1	92.7% (active)
Brc1ccc(-c2noc(-c3ccccc3)n2)o1	162% (active)
O=C(Nc1cccc(Br)c1)c1ccc2snnc2c1	74.4% (active)
Nc1[nH][nH]c(=O)c1N=Nc1ccc2c(c1)OCO2	74.9% (active)
COc1cc(NC(=O)c2ccc(-c3csc(C)n3)cc2)c(OC)cc1Cl	119% (active)
Cn1c(C(=O)NCCc2ccsc2)cc2c(=O)n(C)c3ccccc3c21	65.4% (active)
COc1cc(CNCc2ccc3c(c2)OCO3)c([N+](=O)[O-])cc1OC	87.3% (active)
CCn1ccnc1CN(C)Cc1nc(-c2ccc3c(c2)OCO3)no1	79.9% (active)
O=C(Nc1ccc(OC(F)(F)F)cc1)c1ccc2c(c1)no[n+]2[O-]	127% (active)
S=c1nc2ccccc2c2nc(-c3cccnc3)[nH]n12	125% (active)
COc1ccc(C2NC(=O)c3ccccc3N2)cc1 (stereo not given)	39.3%
Cc1noc(C)c1/C=N/Nc1ccc2ccccc2n1	176% (active)
COCCNc1nc(-c2ccccc2)nc2c1oc1ccccc12	121% (active)
S=c1[nH]nc(-c2cc(-c3ccsc3)n[nH]2)n1-c1ccccc1	103% (active)
C/C(=N/NC(=S)Nc1ccccc1)c1ccc2c(c1)OCO2	16%

SMILES	activation
CCN(CC)C(=O)Oc1ccc(Br)cc1C(=O)Nc1ccc(F)c(Cl)c1	124% (active)
COc1ccc(Nc2nnc(C)c3ccccc23)cc1	82.5% (active)
OCCNc1nc(Nc2ccc(Cl)c(Cl)c2)nc2ccccc12	83.8% (active)
NNc1nc2c(Cl)cccc2s1	57.5% (active)
CC(C(=O)N=Nc1c(O)n(C)c2ccc(Br)cc12)n1cnc2ccccc2c1=O (stereo not given)	73.7% (active)
O=C(CSc1cccc2cccnc12)N/N=C/c1cccnc1	21.4%
Cn1cc(Cl)c(C(=O)NNC(=S)Nc2cccc(Cl)c2)n1	75.4% (active)
Cc1nn(-c2ccccc2)c2[nH]c(C(F)(F)F)cc(=O)c12	52.9% (active)
COc1ccc(Cl)cc1C(=O)Nc1ccc(N(C)C(C)=O)cc1	78.6% (active)
CCn1c(NC(=O)c2nn(C)cc2Br)nc2ccccc21	70.7% (active)
O=C(Cn1cncn1)N/N=C/c1c2ccccc2cc2ccccc12	73.7% (active)
COc1ccc(OC)c(-c2csc(-c3cccs3)n2)c1	94.4% (active)
Cc1cccc(N=Nc2c(O)[nH]c3ccc(F)cc23)c1	147% (active)
COc1ccc(Nc2nc(-c3ccccc3)cs2)cc1	91.2% (active)
CCC(C)NCC(=O)Nc1ccc([N+](=O)[O-])cc1C(=O)Nc1ccccc1F (stereo not given)	88.2% (active)
CCC(=O)NC(=S)Nc1ccc(NC(=O)c2ccco2)c(Cl)c1	82% (active)
COc1ccccc1Nc1ncnc2c1oc1ccccc12	132% (active)
Cc1ccc(NC(=O)Nc2cccnc2)cc1	67.7% (active)
Cc1ccc(Cl)cc1NC(=O)C1CCCN(c2cnccn2)C1 (stereo not given)	90.8% (active)
Cc1csc(NC(=S)Nc2cccc(Cl)c2)n1	98.7% (active)
